# Compound activity deposited in PubChem BioAssay by SRMLSC.
# NADH coupling – inhibitors of PK/LDH coupling enzymes, profiling panel, artefact control, biochemical, MLSMR library; coupled PK/LDH NADH assays, four targets; IC50, µM (doses to about 10 µM), for inactives: top-dose inhibition; actives 0.02% (n = 65,000); AID 774, 2007;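 active means single-dose screening hits from any of four coupled enzyme assays that gave an IC50 when retested across doses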;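 further: the DPM-DC format reads NADH fluorescence rather than 340 nm absorbance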
# Spn DPM-DC inh – S. pneumoniae DPM-DC inhibitors, primary screen, biochemical, PK/LDH-coupled NADH fluorescence | diphosphomevalonate decarboxylase (Streptococcus pneumoniae D39) | actives 0.49% (n = 65,000) | calls only at 10 µM | purified DPM-DC | AID 556, 2006;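 active means the 320 compounds with the highest percent inhibition in the single-dose primary screen, excluding strongly autofluorescent ones, cut at about 32% in these data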;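 further: kinetic rate of NADH fluorescence loss reporting ADP formed by the decarboxylase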
# Autofluor 339 – intrinsic fluorescence of library compounds, ex339/em460 – biochemical, MLSMR library, data from DPM-DC assay, artefact control, profiling panel | compound autofluorescence, ex339/em460 nm, NADH buffer; active compounds read high; 1 = no-compound wells, NADH background | fluorescence fold increase at 10 µM | actives 5.5% (n = 65,000) | AID 709, 2007;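 active means at 10 µM, mean starting fluorescence two-fold or more over control wells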;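 further: signal is the first read of a kinetic run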
# PMK inhibit – S. pneumoniae PMK inhibitors, primary screen, biochemical, mevalonate pathway, pilot trial included; purified PMK, PK/LDH-coupled NADH absorbance 340 nm; inhibition, % at 10 µM; actives 0.49% (n = 65,000); AID 539, 2006;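 active means top-ranked compounds by inhibition in the single 10 µM screen, taking a fixed number of the strongest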;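 further: 0% = full reaction with DMSO carrier and 100% = background rate without enzyme reaction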
# A340 absorber – compound light absorbance at 340 nm, profiling panel, artefact control, biochemical, MLSMR library, data from PS, PMK, MK assays. compound absorbance at 340 nm, fold over control. fold change at 10 µM. 65,000 tested, under 10 active. AID 708, 2007;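 active means at 10 µM dose, initial 340 nm absorbance at least 2 fold that of control wells; inactive means change under 2 fold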;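 further: initial absorbance extrapolated from kinetic A340 decline of NADH oxidation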
# Spn MK inh – S. pneumoniae MK inhibitors, primary screen, biochemical, PK/LDH-coupled NADH absorbance; purified MK, PK/LDH-coupled NADH absorbance 340 nm; inhibition, % at 10 µM; actives 0.48% (n = 65,000); AID 555, 2006;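 active means ranked among the strongest by inhibition in the single 10 µM screen, a fixed top-ranked set picked for dose follow-up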
# Numbers without * were called inactive; i = inactive; / = no result given; + = active, no number. The list is not random: actives were taken first. Their share in the collection is about 6.3%.
SMILES,NADH coupling,Spn DPM-DC inh,Autofluor 339,PMK inhibit,A340 absorber,Spn MK inh
CC(C)CC(=O)N1CCN(Cc2cccc(F)c2)CC1,24%,i,1.1,14,1.1,59*
COCCn1c(=N)c(C(=O)NCc2ccco2)cc2c(=O)n3ccccc3nc21,14%,i,3*,10,1,4
CN(C)S(=O)(=O)c1ccc(N2CCOCC2)nc1,8%,i,1.1,8,1,6
O=C(Cn1c(=O)c2c(ncn2C2CCCC2)n(Cc2ccccc2)c1=O)N1CCc2ccccc21,5%,i,1.1,11,1,4
COCCCNC(=O)CN(c1cc(OC)ccc1OC)S(=O)(=O)c1ccccc1,3%,i,1.1,6,1.1,3
Cc1cc(C)c2c(N)c(C(=O)N3CCN(c4ncccn4)CC3)sc2n1,9%,i,2.2*,10,1,13
COc1ccc(CNc2nc3nc(-c4ccccc4)cc(=O)n3[nH]2)cc1OC,5%,i,1.4,6,1.1,5
COc1cccc(C(=O)Nc2nnc(-c3ccc(Cl)cc3)o2)c1,5%,i,1.3,6,1.1,0
CCNc1nc(Oc2ccccc2)nc(OC(C)C(=O)OCC)n1 (configuration not stated),7%,i,1.1,7,1,6
CCOC(=O)c1ccc(NC(=O)NS(=O)(=O)c2ccc(C)cc2)cc1,10%,i,1.1,10,1,4
Cc1cccc(OCCC(=O)Nc2c(C)n(C)n(-c3ccccc3)c2=O)c1,4%,i,1.1,9,0.98,2
FC(F)(F)c1nnc2sc(-c3cccs3)nn12,3%,i,1.1,3,1,0
CCOC(=O)c1ccc2ncc(C(=O)OCC)c(NCc3ccco3)c2c1,12%,/,3.8*,10,1.1,13
COc1cc2nc(N3CCN(C(=O)c4ccco4)CC3)nc(N)c2cc1OC,2%,i,2.5*,0,1,6
CCOc1ccc(-c2nnc(-c3ccncc3)o2)cc1,20%,+,2*,8,1,14
COc1ccc2nc(C)c(C(=O)OCCN(C)C)cc2c1,7%,i,2.1*,2,1,0
Nc1nc2c(c3c1c(=O)oc1ccccc13)CCCCC2,8%,/,2.2*,12,1.1,4
O/N=C1\CCCc2oc3c(c21)CCCC3,3%,i,1.1,0,1,6
CCN(CC)C(=O)C1CCCN(Cc2ccccc2F)C1 (configuration not stated),10%,i,1.1,0,1.1,31
CCSc1nc2c(cnn2-c2ccc(C)c(C)c2)c(=O)[nH]1,2%,i,1.1,4,1.1,2
CCOc1ccc(Cc2nn[nH]n2)cc1,2%,i,1,8,1,5
O=C(NCCCN1CCCC1=O)c1cccc(C(F)(F)F)c1,4%,i,1.1,7,1,5
O=C(Nc1ccccc1)c1ccc2nc(-c3ccco3)c(-c3ccco3)nc2c1,10%,i,2.6*,4,1.1,16
CCOC(=O)c1cc2c(=O)n3ccccc3nc2n(CCOC)c1=NC(=O)C(C)(C)C,9%,/,2.3*,12,1.1,6
COc1ccc(-c2cc(C(F)(F)F)nc(SCC(=O)Nc3cc(C)on3)n2)cc1OC,10%,/,3.8*,12,1.1,8
O=C(NC12CC3CC(CC(C3)C1)C2)c1cc2nc(-c3ccco3)cc(C(F)(F)F)n2n1,13%,i,2.9*,12,1,9
